This is an account of results in PubChem BioAssay AID504545 (Broad Institute, 2011).

Measured potencies and affinities stand elsewhere. Records with an inconclusive call do not appear. Activity calls are given as the source filed them. The rule behind the calls is not given here.

For this assay, the target named is Cyclin-dependent kinase 5 activator 1 (Homo sapiens) + Cyclin-dependent kinase 5 (Homo sapiens) (UniProt Q15078+Q00535). In words: CDK5/p35 kinase inhibitors, dose response, biochemical, cherry-picked samples, set 2 (AID 504545). The conditions noted are these: biochemical plate reader; series mostly up to 30 µM.
Cyclin-dependent kinase 5 activator 1 (Homo sapiens) + Cyclin-dependent kinase 5 (Homo sapiens), sequence (Q00535 whole entry, looked up): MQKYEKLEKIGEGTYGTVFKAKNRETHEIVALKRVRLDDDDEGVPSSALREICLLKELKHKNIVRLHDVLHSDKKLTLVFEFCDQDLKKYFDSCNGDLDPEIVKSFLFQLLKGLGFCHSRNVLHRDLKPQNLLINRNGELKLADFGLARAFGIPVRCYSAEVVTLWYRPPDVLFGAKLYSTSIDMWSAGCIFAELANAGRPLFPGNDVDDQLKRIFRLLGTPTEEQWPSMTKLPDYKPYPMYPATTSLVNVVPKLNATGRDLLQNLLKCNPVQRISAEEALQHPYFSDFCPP
Cyclin-dependent kinase 5 activator 1 (Homo sapiens) + Cyclin-dependent kinase 5 (Homo sapiens), sequence (Q15078 whole entry, looked up): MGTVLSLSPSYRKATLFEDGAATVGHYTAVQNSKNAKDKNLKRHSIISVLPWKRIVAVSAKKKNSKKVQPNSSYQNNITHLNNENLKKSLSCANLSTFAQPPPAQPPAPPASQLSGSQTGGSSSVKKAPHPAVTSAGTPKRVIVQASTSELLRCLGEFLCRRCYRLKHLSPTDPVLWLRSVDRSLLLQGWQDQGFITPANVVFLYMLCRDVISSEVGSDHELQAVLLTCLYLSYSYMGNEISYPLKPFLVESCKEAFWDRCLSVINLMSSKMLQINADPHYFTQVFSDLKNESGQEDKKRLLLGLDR
As for `COc1cc2c(ccc3c4cc(OC)c(OC)cc4c[n+](C)c23)cc1O`, the outcome was inactive.

For the molecule `Nc1ncnc2c1ccn2[C@@H]1O[C@H](CO)[C@@H](O)[C@H]1O`, the result was inactive.

Turning to `Nc1ccc(CC2=NCCN2)cc1`, the result was inactive.

As to `NC(=O)c1c(Br)n(C2OC(CO)C(O)C2O)c2ncnc(N)c12` (centres undefined), the outcome was inactive.
